About 83,000 compounds went through this panel and 20% of them were active in at least one assay; those are over-represented in the sample as a whole.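 Testing used 96-well plates and a 48-hour single-concentration exposure. Example: -40 means 40% of the starting cells died.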 Unmarked numbers belong to inactive results. Calls of active or inactive are those of the source. Rule for the calls: active = growth percent below 10; inactive = the rest.

Eight compounds from PubChem BioAssay (NCI) can be followed below.

Among the test systems are NCI-H23 lung; NCI-H226 lung; NCI-H322M lung; HOP-62 NSCLC; NCI-H460 lung; HOP-92 NSCLC; NCI-H522 lung; A549/ATCC NSCLC; 786-0 renal; COLO 205 colon; DU-145 prostate; K-562 leukemia; MALME-3M melanoma; MDA-MB-231 breast; RXF 393 renal; SF-268 CNS; SF-295 CNS; SF-539 CNS; UACC-257 melanoma; M14 melanoma.
Holding throughout (assay): NCI-60 one-dose screen, 48 h (100 = growth as untreated, 0 = no growth, -100 = all killed)
Conditions in all cases: 10 µM unless noted

`CN1CCN(c2ccc(-c3ccc4ncc(C#N)c(Nc5ccc(F)c(Cl)c5)c4c3)cn2)CC1`: the growth was 79% in the test on NCI-H23 lung; 84.2% with NCI-H226 lung; 16.8% with NCI-H322M lung; 68.7% in the test with HOP-62 NSCLC; 26.9% in the test on NCI-H460 lung; 57.9% with HOP-92 NSCLC. Also, the growth with NCI-H522 lung was 39.1%; in the test with A549/ATCC NSCLC, 51.3%; with 786-0 renal it was 52.9%; with COLO 205 colon, 57.1%; in the test on DU-145 prostate, 27.5%; in the test with K-562 leukemia, 17.3%. Besides, the growth is 27.9% in the test on MALME-3M melanoma; 77.2% in the test on MDA-MB-231 breast; 27.3% in the test on RXF 393 renal; 47.7% in the test with SF-268 CNS; 71.5% in the test with SF-295 CNS; 60.2% with SF-539 CNS. Further, the growth with UACC-257 melanoma is 34%; in the test with M14 melanoma, 30.5%.
As to `COc1ccc(/C=C(\C#N)n2nnc3c(F)cccc32)cc1`, the growth is 18% with NCI-H23 lung; 45% in the test with NCI-H226 lung; 37.9% with NCI-H322M lung; 28.7% in the test on HOP-62 NSCLC; 2.99% (active) in the test on NCI-H460 lung; 21.4% in the test with HOP-92 NSCLC. The growth was 11.6% with NCI-H522 lung; 35.6% in the test with A549/ATCC NSCLC; 15.9% in the test on 786-0 renal; -6.97% (active) in the test on COLO 205 colon; 2.45% (active) in the test on DU-145 prostate; 12.1% with K-562 leukemia. Further, the growth is 36.8% with MALME-3M melanoma; 21% with MDA-MB-231 breast; -21.3% (active) in the test on RXF 393 renal; 39.7% in the test with SF-268 CNS; 5.51% (active) in the test with SF-295 CNS; -27.4% (active) in the test with SF-539 CNS. For the same compound, the figures for the growth in the test on UACC-257 melanoma and in the test on M14 melanoma were 62.6% and -16.2% (active), respectively.
`NCCCNc1nc2ccccc2c2c(=O)c3cc(F)cc(Cl)c3sc12`: the growth in the test with NCI-H23 lung was 95.5%; in the test with NCI-H226 lung, 88.9%; with NCI-H322M lung, 87.7%; with HOP-62 NSCLC, 92.6%; in the test on NCI-H460 lung it was -74% (active); with HOP-92 NSCLC, 70.4%. Further, the growth was 92.9% in the test with NCI-H522 lung; 79.1% in the test with A549/ATCC NSCLC; 86.3% in the test with 786-0 renal; 106% in the test on COLO 205 colon; 64.1% in the test on DU-145 prostate; -17.7% (active) in the test on K-562 leukemia. Further, the growth was 106% in the test on MALME-3M melanoma; 51.4% in the test on MDA-MB-231 breast; 73.6% with RXF 393 renal; 79.9% in the test on SF-268 CNS; 102% in the test on SF-295 CNS; 83% with SF-539 CNS. The growth in the test on UACC-257 melanoma is 114%; with M14 melanoma it was 90.4%.
On to `CNC(=O)c1[nH]cc(-c2ccccc2)c1-c1cc(OC)c2c(c1OC)OCO2`, for which the growth was 104% with NCI-H23 lung; 94.6% in the test on NCI-H226 lung; 103% in the test with NCI-H322M lung; 94.5% in the test with HOP-62 NSCLC; 108% in the test with NCI-H460 lung; 96.7% with HOP-92 NSCLC. Further, the growth in the test on NCI-H522 lung is 87.9%; in the test with A549/ATCC NSCLC it was 96.7%; in the test on 786-0 renal, 94.8%; in the test on COLO 205 colon, 102%; in the test with DU-145 prostate, 106%; with K-562 leukemia it was 98.7%. Further, the growth in the test on MALME-3M melanoma was 105%; in the test with MDA-MB-231 breast, 96.2%; in the test on RXF 393 renal, 94.1%; in the test on SF-268 CNS it was 93.6%; in the test with SF-295 CNS, 106%; in the test on SF-539 CNS it was 102%. For the same compound, the growth with UACC-257 melanoma is 101%; with M14 melanoma it was 98.3%.
For `COc1ccc(-c2cc3c4c(nc5ccccc5c4c2)CC(c2cc(OC)c(OC)c(OC)c2)O3)cc1` (stereo not given), the growth was 54.2% in the test on NCI-H23 lung; -12.5% (active) with NCI-H226 lung; 54.2% in the test with NCI-H322M lung; 34.7% in the test with HOP-62 NSCLC; 12.8% with NCI-H460 lung; -7.6% (active) with HOP-92 NSCLC. The growth in the test with NCI-H522 lung was 55.6%; with A549/ATCC NSCLC it was 64.7%; in the test with 786-0 renal, -56.1% (active); in the test with COLO 205 colon, 67.5%; in the test on DU-145 prostate it was 35.4%; with K-562 leukemia, 40.9%. The growth was 20.8% with MALME-3M melanoma; 19.6% with MDA-MB-231 breast; -0.548% (active) in the test on RXF 393 renal; 44.4% with SF-268 CNS; 42% in the test on SF-295 CNS; -16% (active) with SF-539 CNS. For the same compound, the growth is 46.3% in the test with UACC-257 melanoma and 57.5% in the test on M14 melanoma.
As to `COc1ccc(/C=C/c2c(C(=O)/C=C/c3ccc(Cl)cc3)c(C)nc3ccccc23)cc1`, the growth with NCI-H23 lung was 35.8%; in the test on NCI-H226 lung, 12.4%; in the test with NCI-H322M lung it was 68.6%; with HOP-62 NSCLC, 22.7%; with NCI-H460 lung it was 0.257% (active); in the test on HOP-92 NSCLC, 70.2%. Besides, the growth was 23.6% in the test on NCI-H522 lung; 84.1% in the test with A549/ATCC NSCLC; 14.3% with 786-0 renal; 58.4% with COLO 205 colon; 13.8% in the test with DU-145 prostate; 9.27% (active) in the test on K-562 leukemia. For the same compound, the growth in the test on MALME-3M melanoma is 28%; in the test on MDA-MB-231 breast it was 34.1%; in the test on RXF 393 renal, -18.6% (active); with SF-268 CNS, 58.7%; in the test on SF-295 CNS, 42.2%; in the test on SF-539 CNS, 14.4%. Besides, the results for the growth with UACC-257 melanoma and with M14 melanoma were 38.8% and 14.7%, respectively.
Consider `CSc1nc2ccc(C)cc2cc1/C=N/O`, for which the growth with NCI-H23 lung is 99.4%; with NCI-H226 lung, 76.7%; in the test with NCI-H322M lung it was 94.3%; in the test on HOP-62 NSCLC, 82.8%; with NCI-H460 lung it was 91.1%; in the test with HOP-92 NSCLC, 72.2%. The growth in the test on NCI-H522 lung was 75.7%; with A549/ATCC NSCLC it was 71.8%; in the test with 786-0 renal, 89.9%; in the test on COLO 205 colon, 102%; with DU-145 prostate it was 93%; in the test on K-562 leukemia, 94.7%. The growth in the test on MALME-3M melanoma is 108%; in the test with MDA-MB-231 breast, 83.5%; in the test with RXF 393 renal it was 87.3%; in the test with SF-268 CNS, 83.1%; with SF-295 CNS, 101%; with SF-539 CNS, 91.1%. Besides, the growth is 80.6% in the test on UACC-257 melanoma and 87.8% with M14 melanoma.
As for `CCN(CC)CCCNc1nc2ccccc2c2c(=O)c3cc(Cl)ccc3sc12`, the growth was 86.5% with NCI-H23 lung; 82.1% in the test with NCI-H226 lung; 84.5% with NCI-H322M lung; 74.4% with HOP-62 NSCLC; 8.8% (active) with NCI-H460 lung; 36.9% in the test on HOP-92 NSCLC. Besides, the growth is 73.8% with NCI-H522 lung; 64.7% in the test on A549/ATCC NSCLC; 75.7% with 786-0 renal; 56.3% in the test with COLO 205 colon; 54.4% in the test with DU-145 prostate; -44.2% (active) with K-562 leukemia. For the same compound, the growth in the test on MALME-3M melanoma is 84.6%; with MDA-MB-231 breast, -9.32% (active); in the test on RXF 393 renal, 76%; in the test with SF-268 CNS it was 55.6%; in the test on SF-295 CNS it was 104%; with SF-539 CNS it was 58.3%. For the same compound, the growth in the test on UACC-257 melanoma is 102%; in the test with M14 melanoma it was 1.36% (active).
